Results as given in publication PMC7862700, “An all-to-all approach to the identification of sequence-specific readers for epigenetic DNA modifications on cytosine”.

Legend:
Test in all cases: DAPPL (digital affinity profiling via proximity ligation, sequencing); 10 mM Tris-HCl pH 7.5, 50 mM NaCl, 1 mM DTT, 4% glycerol, room temperature, 30 min; GST-TFs on glutathione beads, 16-mer random dsDNA library, 0.1% formaldehyde crosslink after washing; high values mean tight binding
Conditions in all cases: protein: recombinant; tags: N-terminal GST; dsDNA, one strand shown
FEV = molecular target: T1, FEV (Homo sapiens, UniProt Q99581 1-238)
T1 sequence: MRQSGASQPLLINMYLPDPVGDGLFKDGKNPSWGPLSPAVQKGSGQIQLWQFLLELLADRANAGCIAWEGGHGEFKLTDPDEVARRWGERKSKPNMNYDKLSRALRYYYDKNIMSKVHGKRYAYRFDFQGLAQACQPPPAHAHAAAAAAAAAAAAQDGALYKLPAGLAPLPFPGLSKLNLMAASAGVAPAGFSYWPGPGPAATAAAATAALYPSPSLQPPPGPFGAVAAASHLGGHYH
In short: (§1)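 A tag-only sample was pooled with DNA-barcoded human transcription factors that had been expressed in yeast as GST fusions and captured on glutathione beads. The pools were incubated for 30 min at room temperature with 200 nmole of a random double-stranded 16-mer DNA library in Tris/NaCl/DTT/glycerol buffer, then washed, crosslinked with 0.1% formaldehyde, proximity-ligated (BsaI/T4 ligase, 1 h, 37 °C), PCR-amplified and sequenced on an Illumina NextSeq500. Binding signal is each hexamer's read frequency for a factor divided by its frequency for the tag-only sample.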

ETV5 = ETV5 (Homo sapiens, UniProt P41161 1-510)
Sequence of ETV5 (P41161 whole entry): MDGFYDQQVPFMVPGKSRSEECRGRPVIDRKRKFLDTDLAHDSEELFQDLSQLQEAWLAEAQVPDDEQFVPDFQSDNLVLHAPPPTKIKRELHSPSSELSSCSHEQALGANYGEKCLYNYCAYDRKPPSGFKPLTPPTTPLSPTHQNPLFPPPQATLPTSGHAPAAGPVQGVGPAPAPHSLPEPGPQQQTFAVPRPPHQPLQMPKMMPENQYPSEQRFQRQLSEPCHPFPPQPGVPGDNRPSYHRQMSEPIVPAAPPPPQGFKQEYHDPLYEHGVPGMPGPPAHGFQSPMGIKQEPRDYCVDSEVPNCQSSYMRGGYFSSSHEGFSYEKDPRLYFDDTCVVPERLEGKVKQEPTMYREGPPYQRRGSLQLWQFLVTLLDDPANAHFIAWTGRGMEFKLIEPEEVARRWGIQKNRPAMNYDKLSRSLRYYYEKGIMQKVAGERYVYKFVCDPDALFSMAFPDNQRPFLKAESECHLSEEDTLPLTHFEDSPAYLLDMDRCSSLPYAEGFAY
In short: as §1

SPIC = molecular target: T2, SPIC (Homo sapiens, UniProt Q8N5J4 1-248)
T2 sequence: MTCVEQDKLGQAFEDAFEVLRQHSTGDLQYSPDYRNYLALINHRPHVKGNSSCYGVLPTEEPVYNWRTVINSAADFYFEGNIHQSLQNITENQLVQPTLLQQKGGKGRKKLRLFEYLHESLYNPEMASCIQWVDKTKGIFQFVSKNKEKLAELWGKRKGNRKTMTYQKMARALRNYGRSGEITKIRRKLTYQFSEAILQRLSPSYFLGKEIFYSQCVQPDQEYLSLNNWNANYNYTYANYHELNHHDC
In short: as §1

ELF4 = ELF4 (Homo sapiens, UniProt Q99607 1-663)
Sequence of ELF4 (Q99607 whole entry): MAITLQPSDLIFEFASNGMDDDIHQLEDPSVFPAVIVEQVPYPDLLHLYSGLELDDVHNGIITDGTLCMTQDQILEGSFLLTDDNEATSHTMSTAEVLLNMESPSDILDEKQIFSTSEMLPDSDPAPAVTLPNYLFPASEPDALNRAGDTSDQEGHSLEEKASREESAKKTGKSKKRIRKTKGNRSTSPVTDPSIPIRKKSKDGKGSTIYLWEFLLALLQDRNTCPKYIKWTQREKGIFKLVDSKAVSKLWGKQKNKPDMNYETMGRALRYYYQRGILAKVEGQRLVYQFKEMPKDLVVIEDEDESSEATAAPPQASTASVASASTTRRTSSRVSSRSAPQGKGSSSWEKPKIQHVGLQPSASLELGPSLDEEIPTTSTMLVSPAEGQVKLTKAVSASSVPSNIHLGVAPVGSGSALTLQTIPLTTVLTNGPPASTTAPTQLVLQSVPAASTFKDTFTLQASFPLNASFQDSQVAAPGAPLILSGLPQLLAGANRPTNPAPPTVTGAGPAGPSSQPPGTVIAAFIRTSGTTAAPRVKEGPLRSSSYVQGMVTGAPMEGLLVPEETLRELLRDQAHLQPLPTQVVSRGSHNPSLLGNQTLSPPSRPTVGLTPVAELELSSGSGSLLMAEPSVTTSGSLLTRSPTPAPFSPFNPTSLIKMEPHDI
In short: as §1

ELK4 = molecular target: T3, ELK4 (Homo sapiens, UniProt P28324-2 1-405)
T3 sequence: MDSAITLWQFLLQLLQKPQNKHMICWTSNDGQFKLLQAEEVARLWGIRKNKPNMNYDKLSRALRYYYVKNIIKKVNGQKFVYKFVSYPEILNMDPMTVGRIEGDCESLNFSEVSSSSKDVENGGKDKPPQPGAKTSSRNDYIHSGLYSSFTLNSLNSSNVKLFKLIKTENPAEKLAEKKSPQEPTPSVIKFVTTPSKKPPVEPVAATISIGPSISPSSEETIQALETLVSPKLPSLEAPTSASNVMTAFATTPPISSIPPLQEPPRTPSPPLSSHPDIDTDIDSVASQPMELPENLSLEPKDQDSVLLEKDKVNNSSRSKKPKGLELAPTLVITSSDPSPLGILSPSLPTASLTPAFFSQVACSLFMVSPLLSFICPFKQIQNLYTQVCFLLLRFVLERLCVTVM
In short: as §1

ETV2 = molecular target: T4, ETV2 (Homo sapiens, UniProt O00321 1-342)
T4 sequence: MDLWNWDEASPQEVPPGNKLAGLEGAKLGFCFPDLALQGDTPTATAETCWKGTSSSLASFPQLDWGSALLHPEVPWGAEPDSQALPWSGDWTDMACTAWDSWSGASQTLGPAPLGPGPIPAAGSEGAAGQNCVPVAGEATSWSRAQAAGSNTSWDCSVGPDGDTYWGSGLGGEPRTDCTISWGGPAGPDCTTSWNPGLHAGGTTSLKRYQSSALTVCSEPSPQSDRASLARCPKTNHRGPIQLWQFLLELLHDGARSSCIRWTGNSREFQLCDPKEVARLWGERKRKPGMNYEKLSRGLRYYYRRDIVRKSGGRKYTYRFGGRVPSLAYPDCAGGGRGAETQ
In short: as §1

ELF3 = molecular target: T5, ELF3 (Homo sapiens, UniProt P78545 1-371)
T5 sequence: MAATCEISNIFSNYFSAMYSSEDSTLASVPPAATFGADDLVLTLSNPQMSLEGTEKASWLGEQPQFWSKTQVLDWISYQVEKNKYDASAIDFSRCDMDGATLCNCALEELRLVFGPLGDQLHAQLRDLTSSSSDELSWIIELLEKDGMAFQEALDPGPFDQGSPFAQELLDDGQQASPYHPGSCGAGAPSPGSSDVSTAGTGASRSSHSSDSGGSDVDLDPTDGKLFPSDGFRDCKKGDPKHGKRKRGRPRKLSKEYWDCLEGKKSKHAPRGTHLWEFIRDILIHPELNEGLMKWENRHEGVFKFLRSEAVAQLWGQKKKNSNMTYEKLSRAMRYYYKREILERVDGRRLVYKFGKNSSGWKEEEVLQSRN
In short: as §1

CRX = CRX (Homo sapiens, UniProt O43186 1-299)
Sequence of CRX (O43186 whole entry): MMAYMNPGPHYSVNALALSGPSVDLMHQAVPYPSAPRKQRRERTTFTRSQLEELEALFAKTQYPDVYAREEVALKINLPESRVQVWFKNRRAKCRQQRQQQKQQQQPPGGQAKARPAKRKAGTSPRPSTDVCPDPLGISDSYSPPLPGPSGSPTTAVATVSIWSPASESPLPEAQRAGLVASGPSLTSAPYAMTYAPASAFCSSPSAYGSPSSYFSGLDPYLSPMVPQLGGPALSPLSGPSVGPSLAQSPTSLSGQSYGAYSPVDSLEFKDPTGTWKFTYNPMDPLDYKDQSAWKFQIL
In short: as §1

ETV1 = ETV1 (Homo sapiens, UniProt P50549 1-477)
Sequence of ETV1 (P50549 whole entry): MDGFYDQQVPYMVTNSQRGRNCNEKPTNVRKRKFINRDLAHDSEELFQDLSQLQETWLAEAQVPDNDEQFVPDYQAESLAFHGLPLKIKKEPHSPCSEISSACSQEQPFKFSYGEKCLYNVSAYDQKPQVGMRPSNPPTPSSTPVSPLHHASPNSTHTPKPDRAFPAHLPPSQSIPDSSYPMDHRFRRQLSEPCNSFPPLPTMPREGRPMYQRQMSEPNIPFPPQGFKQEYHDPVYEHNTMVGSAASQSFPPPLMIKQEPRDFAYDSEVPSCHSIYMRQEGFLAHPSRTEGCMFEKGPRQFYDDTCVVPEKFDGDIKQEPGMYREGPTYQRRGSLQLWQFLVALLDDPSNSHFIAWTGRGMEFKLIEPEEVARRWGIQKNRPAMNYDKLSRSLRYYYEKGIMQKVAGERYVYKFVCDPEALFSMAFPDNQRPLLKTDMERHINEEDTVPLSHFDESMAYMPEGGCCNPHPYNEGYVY
In short: as §1

ERF = molecular target: T6, ERF (Homo sapiens, UniProt P50548 1-548)
T6 sequence: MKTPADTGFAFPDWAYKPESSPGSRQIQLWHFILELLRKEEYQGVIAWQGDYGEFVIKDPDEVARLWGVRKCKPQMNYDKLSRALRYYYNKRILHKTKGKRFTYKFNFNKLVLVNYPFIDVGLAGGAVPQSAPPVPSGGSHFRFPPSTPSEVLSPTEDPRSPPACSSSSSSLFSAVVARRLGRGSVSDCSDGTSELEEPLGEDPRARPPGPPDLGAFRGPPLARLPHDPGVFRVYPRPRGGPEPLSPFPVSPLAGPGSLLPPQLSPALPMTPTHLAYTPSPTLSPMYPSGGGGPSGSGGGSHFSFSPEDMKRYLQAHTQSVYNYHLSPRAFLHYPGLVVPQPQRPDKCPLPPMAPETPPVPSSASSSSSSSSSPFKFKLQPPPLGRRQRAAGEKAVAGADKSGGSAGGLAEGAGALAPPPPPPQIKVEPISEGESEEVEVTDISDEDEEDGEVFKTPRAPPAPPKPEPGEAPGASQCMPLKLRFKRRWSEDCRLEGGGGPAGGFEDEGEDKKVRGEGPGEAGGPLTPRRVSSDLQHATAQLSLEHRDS
In short: as §1

ETV3L = molecular target: T7, ETV3L (Homo sapiens, UniProt Q6ZN32 1-361)
T7 sequence: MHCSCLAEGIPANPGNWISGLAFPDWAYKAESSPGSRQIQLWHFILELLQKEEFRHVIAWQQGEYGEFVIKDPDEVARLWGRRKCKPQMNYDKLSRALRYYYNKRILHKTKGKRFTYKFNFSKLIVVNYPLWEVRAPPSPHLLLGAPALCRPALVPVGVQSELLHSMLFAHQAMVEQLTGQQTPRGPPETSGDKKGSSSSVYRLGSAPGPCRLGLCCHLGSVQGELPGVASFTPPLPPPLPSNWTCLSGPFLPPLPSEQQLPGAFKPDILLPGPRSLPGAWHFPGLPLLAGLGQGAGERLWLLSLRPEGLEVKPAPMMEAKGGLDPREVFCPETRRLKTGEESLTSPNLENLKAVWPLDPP
In short: as §1

ETS2 = molecular target: T8, ETS2 (Homo sapiens, UniProt P15036 1-469)
T8 sequence: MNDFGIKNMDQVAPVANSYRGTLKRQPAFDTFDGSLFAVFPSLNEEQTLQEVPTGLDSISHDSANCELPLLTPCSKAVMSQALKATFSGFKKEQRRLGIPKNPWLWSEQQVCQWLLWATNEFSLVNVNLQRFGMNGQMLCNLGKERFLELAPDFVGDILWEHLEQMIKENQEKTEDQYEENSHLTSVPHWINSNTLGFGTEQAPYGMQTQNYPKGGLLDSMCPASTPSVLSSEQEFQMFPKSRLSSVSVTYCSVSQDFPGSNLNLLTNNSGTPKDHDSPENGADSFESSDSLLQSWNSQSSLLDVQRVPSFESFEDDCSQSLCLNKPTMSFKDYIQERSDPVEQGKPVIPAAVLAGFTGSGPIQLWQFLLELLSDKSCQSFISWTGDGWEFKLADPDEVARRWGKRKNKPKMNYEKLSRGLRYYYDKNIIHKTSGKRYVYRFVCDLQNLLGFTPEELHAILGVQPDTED
In short: as §1

SPDEF = molecular target: T9, SPDEF (Homo sapiens, UniProt O95238 1-335)
T9 sequence: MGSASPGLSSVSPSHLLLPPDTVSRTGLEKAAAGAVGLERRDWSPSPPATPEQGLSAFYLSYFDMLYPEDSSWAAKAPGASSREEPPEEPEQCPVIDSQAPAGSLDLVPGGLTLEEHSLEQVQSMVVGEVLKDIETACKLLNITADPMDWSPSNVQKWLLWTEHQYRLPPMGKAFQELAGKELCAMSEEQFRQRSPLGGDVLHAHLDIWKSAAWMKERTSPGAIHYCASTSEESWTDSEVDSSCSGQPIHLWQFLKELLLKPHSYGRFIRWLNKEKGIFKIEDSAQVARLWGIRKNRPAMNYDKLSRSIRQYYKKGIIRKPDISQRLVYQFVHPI
In short: as §1

ETV7 = molecular target: T10, ETV7 (Homo sapiens, UniProt Q9Y603 1-341)
T10 sequence: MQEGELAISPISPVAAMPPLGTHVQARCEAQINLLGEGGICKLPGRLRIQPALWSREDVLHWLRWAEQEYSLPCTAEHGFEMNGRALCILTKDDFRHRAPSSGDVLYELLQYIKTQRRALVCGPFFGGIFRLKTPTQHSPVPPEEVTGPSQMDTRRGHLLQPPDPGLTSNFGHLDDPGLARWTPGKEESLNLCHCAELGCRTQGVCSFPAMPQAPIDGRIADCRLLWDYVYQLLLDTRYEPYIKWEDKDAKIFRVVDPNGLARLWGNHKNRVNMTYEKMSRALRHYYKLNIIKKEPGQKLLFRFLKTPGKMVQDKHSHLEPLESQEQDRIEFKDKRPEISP
In short: as §1

ELF5 = molecular target: T11, ELF5 (Homo sapiens, UniProt Q9UKW6-2 1-255)
T11 sequence: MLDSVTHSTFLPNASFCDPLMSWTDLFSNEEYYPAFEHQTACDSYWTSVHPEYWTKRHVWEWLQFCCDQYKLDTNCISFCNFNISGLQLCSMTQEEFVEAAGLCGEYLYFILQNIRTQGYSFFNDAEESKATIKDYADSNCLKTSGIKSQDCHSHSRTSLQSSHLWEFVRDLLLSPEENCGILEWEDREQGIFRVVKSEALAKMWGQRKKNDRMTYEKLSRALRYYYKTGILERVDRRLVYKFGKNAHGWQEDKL
In short: as §1

ETV3 = molecular target: T12, ETV3 (Homo sapiens, UniProt P41162-2 1-143)
T12 sequence: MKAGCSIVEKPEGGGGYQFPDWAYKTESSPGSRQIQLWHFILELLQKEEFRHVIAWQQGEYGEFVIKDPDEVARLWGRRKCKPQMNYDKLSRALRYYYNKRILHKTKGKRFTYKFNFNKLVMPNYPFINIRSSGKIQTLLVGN
In short: as §1

ETV6 = ETV6 (Homo sapiens, UniProt P41212 1-452)
Sequence of ETV6 (P41212 whole entry): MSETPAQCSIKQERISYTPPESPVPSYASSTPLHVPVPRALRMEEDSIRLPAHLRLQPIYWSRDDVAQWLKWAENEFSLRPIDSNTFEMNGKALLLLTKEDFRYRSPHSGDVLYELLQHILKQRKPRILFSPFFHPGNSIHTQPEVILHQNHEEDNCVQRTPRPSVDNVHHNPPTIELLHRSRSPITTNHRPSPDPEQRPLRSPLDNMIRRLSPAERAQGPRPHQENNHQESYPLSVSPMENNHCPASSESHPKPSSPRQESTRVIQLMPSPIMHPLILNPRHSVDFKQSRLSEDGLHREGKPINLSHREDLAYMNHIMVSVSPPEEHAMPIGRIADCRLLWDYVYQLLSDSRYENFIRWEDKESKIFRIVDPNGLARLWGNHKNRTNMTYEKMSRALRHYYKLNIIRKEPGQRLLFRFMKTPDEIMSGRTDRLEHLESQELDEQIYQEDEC
In short: as §1

Row | Sequence | binding signal (FEV) | binding signal (ETV5) | binding signal (SPIC) | binding signal (ELF4) | binding signal (ELK4) | binding signal (ETV2) | binding signal (ELF3) | binding signal (CRX) | binding signal (ETV1) | binding signal (ERF) | binding signal (ETV3L) | binding signal (ETS2) | binding signal (SPDEF) | binding signal (ETV7) | binding signal (ELF5) | binding signal (ETV3) | binding signal (ETV6)
1 | AACGGC | 1.17 fold enrichment (6-mer frequency, TF over GST control) | 1.29 fold enrichment (6-mer frequency, TF over GST control) | 1.12 fold enrichment (6-mer frequency, TF over GST control) | 1.24 fold enrichment (6-mer frequency, TF over GST control) | 1.24 fold enrichment (6-mer frequency, TF over GST control) | 1.21 fold enrichment (6-mer frequency, TF over GST control) | 1.12 fold enrichment (6-mer frequency, TF over GST control) | 1.11 fold enrichment (6-mer frequency, TF over GST control) | 1.17 fold enrichment (6-mer frequency, TF over GST control) | 1.2 fold enrichment (6-mer frequency, TF over GST control) | 1.23 fold enrichment (6-mer frequency, TF over GST control) | 1.22 fold enrichment (6-mer frequency, TF over GST control) | 1.16 fold enrichment (6-mer frequency, TF over GST control) | 1.11 fold enrichment (6-mer frequency, TF over GST control) | 1.16 fold enrichment (6-mer frequency, TF over GST control) | 1.29 fold enrichment (6-mer frequency, TF over GST control) | 1.26 fold enrichment (6-mer frequency, TF over GST control)
2 | CCGCCA | 1.37 fold enrichment (6-mer frequency, TF over GST control) | 1.21 fold enrichment (6-mer frequency, TF over GST control) | 1.37 fold enrichment (6-mer frequency, TF over GST control) | 1.45 fold enrichment (6-mer frequency, TF over GST control) | 1.44 fold enrichment (6-mer frequency, TF over GST control) | 1.19 fold enrichment (6-mer frequency, TF over GST control) | 1.48 fold enrichment (6-mer frequency, TF over GST control) | 1.02 fold enrichment (6-mer frequency, TF over GST control) | 1.32 fold enrichment (6-mer frequency, TF over GST control) | 1.36 fold enrichment (6-mer frequency, TF over GST control) | 1.33 fold enrichment (6-mer frequency, TF over GST control) | 1.22 fold enrichment (6-mer frequency, TF over GST control) | 1.29 fold enrichment (6-mer frequency, TF over GST control) | 1.26 fold enrichment (6-mer frequency, TF over GST control) | 1.47 fold enrichment (6-mer frequency, TF over GST control) | 1.43 fold enrichment (6-mer frequency, TF over GST control) | 1.26 fold enrichment (6-mer frequency, TF over GST control)
